The full list was thinned out, with hits kept by preference.
Sa growth inh: S. aureus growth inhibition; S. aureus RN4220 growth, OD600, 20 h, 42 °C; hits give low values; relative growth, % (concentration not given with the values); hit rate 0.53% among 170,000;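 active means relative growth at most 50% at the other temperature and 20+ points below 30 °C, or under 10% at both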
Sa helicase inh: blocks Staphylococcus aureus DNA helicase | purified S. aureus helicase, fluorescence unwinding assay | inhibition, % (no concentration beside the values) | hit rate 0.05% among 120,000 | AID 485395; in the data active means inhibition above about 25%, passing the limit was not always enough;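 further: 0% = mean of negative control wells and 100% = mean of positive control wells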
* marks the source's active call; other numbers are inactive results; . = no result given.

SMILES	Sa growth inh	Sa helicase inh
COc1ccc(S(=O)(=O)NC(CC(=O)O)C(C)C)cc1 (centres undefined)	95	8
CCN1CCc2c(OC)cccc2C1=O	94	4
CCOc1ccccc1C(=O)NCCc1cc2ccc(C)c(C)c2[nH]c1=O	.	-21
N#CSc1sc(N)nc1-c1ccccc1	0.1*	19
COc1ccc(CCN=C(C)c2c(O)cc(C)oc2=O)cc1	96	8
CCCCn1c(O)c(N=NC(=O)c2ccccc2)c2ccccc21	3.7*	7
O=C(Nc1ccccc1Cl)C1CCC1	97	17
O=C(OCCn1ccnc1)c1ccc(-c2ccccc2)cc1	3.0*	9
COC(NC(=O)Nc1nc2ccccc2s1)(C(F)(F)F)C(F)(F)F	5.5*	3
C/C(=N\OC(=O)c1ccccc1)c1cc(-c2ccccc2)no1	101	3
O=C(CN1C(=O)c2cccc3cccc1c23)N(Cc1ccccc1)Cc1ccccc1	107	-5
Cc1nnc(SCC(=O)NC2CCCCCC2)[nH]c1=O	0.2*	12
CN1CCN(c2c(F)cc3c(=O)c(C(=O)O)cn(CCF)c3c2F)CC1	23	.
c1csc(-c2nc3cnccn3c2NC2CCCCC2)c1	86	12
COc1ccc(/C=C(\C#N)c2cccs2)cc1	47*	-12
O=C(COC(=O)CC1CCCC1)Nc1nnc(-c2ccccc2)o1	21	2
O=C(Cc1c(Cl)cccc1Cl)NCC(c1ccco1)N1CCCC1 (centres undefined)	96	-9
COc1nonc1NC(C)=O	91	4
Cc1ccc2c(c1)CCCN2C(=O)CC1OC(=O)c2ccccc21 (centres undefined)	75	-3
CC(C)CN(CC(C)C)Cn1nc(-c2ccc3c(c2)OCO3)oc1=S	70	-11
Cc1cccc(NC(=O)c2c(NC(=O)C(F)(F)F)sc3c2CCCCC3)c1	35	.
CCCN1CCN(C(=O)C2COc3ccccc3O2)CC1 (centres undefined)	84	-20
O=S(=O)(c1ccc(Cl)cc1)N1CCc2ccccc21	0.3*	-80
Cc1nc2c(C(=O)NCCC(C)C)c[nH]n2c(=O)c1Cl	101	8
C=C1c2cccc(O)c2C(O)=C2C(=O)C3(O)C(O)=C(C(N)=O)C(=O)C(N(C)C)C3C(O)C12 (centres undefined)	4.3*	-26
SMILES	Sa growth inh	Sa helicase inh
CC(=C\c1ccccc1)/C=C1/SC(=S)N(C2CCCCC2)C1=O	99	8
CCc1c(C)sc2c1CCN(Cc1cccc(OC)c1)C2c1ccccc1 (centres undefined)	-1.1*	.
Cc1cc(C)n(-c2nc(NC(C)C)nc(NC(C)C)n2)n1	-0.4*	7
COC(=O)C(Sc1c[nH]c2ccccc12)(C(F)(F)F)C(F)(F)F	0.0*	42
COc1cc(-c2nn(CN3CC(C)OC(C)C3)c(=S)o2)cc(OC)c1OC (centres undefined)	97	6
O=C(/C=C/C(=O)c1ccc2ccccc2c1)c1ccccc1	-0.4*	3
CCN1/C(=C/c2scc[n+]2C)C=C(C)c2cc(OC)c3ccccc3c21	-1.3*	-40
Cc1cc(Nc2ccc(F)cc2)nc(-n2nc(C)cc2C)n1	2.5*	.
OCCn1c(SCc2ccccc2)nc2ccccc21	92	-11
Oc1cc2c(cc1C(c1ccc(C(F)(F)F)cc1)N1CCN(c3ccccc3)CC1)OCO2 (centres undefined)	-0.7*	0
COc1cc2c(C(=O)O)c(C)oc2cc1Br	89	-14
Cc1nc(COC(=O)c2ccc3c(c2)S(=O)(=O)c2ccccc2C3=O)cs1	87	1
COc1ccc(CCNC(=O)c2c[nH]n3c(=O)c(Cc4ccccc4Cl)c(C)nc23)cc1OC	0.7*	.
CCN(C(=O)CSc1nnc(-c2ccccc2)c(-c2ccccc2)n1)C1CCS(=O)(=O)C1 (centres undefined)	101	-7
O=C1/C(=C/c2ccncc2)CCC/C1=C\c1ccncc1	-0.2*	38
C=CCOc1c(Br)cc(Br)c2cccnc12	85	-17
Cc1c(O)ccc(-c2n[nH]c(C(F)(F)F)c2Oc2ccccc2)c1O	.	-20
COc1ccc(OCCCn2ccnc2)cc1	84	10
Clc1cc2c(c3ncccc13)OCN(CCc1ccccc1)C2	95	14
Nn1c(SCc2cc(=O)oc3cc(O)c(O)cc23)nnc1-c1ccncc1	68	25
Clc1ccc(-c2csc(=Nc3cccnc3)n2C2CC2)cc1	107	-10
COc1ccc(NC(=O)c2ccc3cccc(O)c3n2)cc1Cl	115	-21
Cc1cc(C)cc(OC(=O)c2cc(-c3ccc4c(c3)OCCO4)on2)c1	1.7*	.
CCC(C)N(Cc1nc(N)nc(Nc2ccccc2C)n1)Cc1nc(N)nc(Nc2ccccc2C)n1 (centres undefined)	87	-5
CCN1C(=O)c2ccccc2Sc2ccc(NC(=O)Nc3ccccc3OC)cc21	111	.
SMILES	Sa growth inh	Sa helicase inh
CC(C)C(C(=O)O)n1c(O)c(C2=c3ccccc3=NC2=O)sc1=S (centres undefined)	.	-9
Cc1cccc(CS(=O)(=O)c2ncc(Cl)c(C(=O)NCc3ccccc3)n2)c1	1.6*	.
CS(=O)(=O)c1ccc(C(O)[C@H](CF)NC(=O)C(Cl)Cl)cc1 (some centres undefined)	-0.8*	.
Sc1nc2c(Cl)c(Cl)c(Cl)cc2o1	-0.8*	22
Cc1ccc(S(=O)(=O)/N=C2\C=C(Sc3ncn[nH]3)C(=O)c3ccccc32)cc1	2	17
CO[C@H]1/C=C/O[C@@]2(C)Oc3c(C)c(O)c4c(O)c(c(/C=N/N5CCN(C)CC5)c(O)c4c3C2=O)NC(=O)/C(C)=C\C=C\[C@H](C)[C@H](O)[C@@H](C)[C@@H](O)[C@@H](C)[C@H](OC(C)=O)[C@@H]1C	1.6*	.
O=C(CCCN1C(=O)/C(=C/c2cccs2)SC1=S)Nc1cccc(C(F)(F)F)c1	.	-23
COc1ccc(/C=N/N=C(N)N)cc1OC	103	35
COc1cc(C=C2C(=O)NC(=O)NC2=O)cc(Br)c1OCc1c(C)no[n+]1[O-]	96	-12
CC1(C)CC(NC2=NCCCCC2)CC(C)(C)N1	111	-12
O=C(c1ccc2c(c1)N(Cc1ccccc1)C(=O)c1ccccc1S2=O)N1CCN(C(=O)c2ccco2)CC1 (centres undefined)	108	9
COc1ccc(CCC(O)C2(O)CCCCC2)cc1 (centres undefined)	91	15
O=C(Nc1ccccc1)Nc1cccc2ccccc12	99	8
c1csc(-c2nnc(Sc3nc(CN4CCCCC4)nc4sc5c(c34)CCCC5)o2)c1	126	-1
Cc1ccc(O)c(-c2cc(C(F)(F)F)no2)c1	0.2*	6
Cc1nc2c(C(=O)NCCc3ccccc3)c[nH]n2c(=O)c1Cc1ccccc1F	0.7*	.
CC(C)N1CCc2c(sc(NC(=O)C3=COCCO3)c2C(N)=O)C1	88	42*
CCCCC(=O)Nc1ccc(S(=O)(=O)N2CCCCCC2)cc1	96	-3
CO[C@@]1(NC(=O)CSCC#N)C(=O)N2C(C(=O)O)=C(CSc3nnnn3C)CSC21 (some centres undefined)	-0.6*	.
CN1/C(=C/c2cccc[n+]2C)C=Cc2ccccc21	69	54*
C=CCOc1ccc(CNC(C)(C)C)cc1	98	-13
O=C(CCS(=O)(=O)c1cccs1)Nc1ccc(C(=O)N2CC=C(c3ccccc3)CC2)cc1	112	10
N=C(N)SCc1cn(-c2ccccc2)nc1-c1ccc(Br)cc1	1.1*	-6
Oc1ccccc1C=Nc1cccc(N=Cc2ccccc2O)c1	109	1
